SMILES strings stand for the structures. The campaign covered roughly 52,000 compounds. About 4,300 (8.3%) were called active. Shown is part of a subset that was picked to be rich in actives. Values without a mark were called inactive. No stated cut-off is given here; in the data, active means survival mostly below about 52% (no sharp cut-off); inactive means mostly above about 56%.

This experiment concerns DeltatarO mutant. Description: S. aureus survival, RN4220 and DeltatarO strains – OD600, teichoic acid synthesis inhibitors, primary screen (AID 463173). The note with it: S. aureus RN4220 wild type/DeltatarO growth, OD600, 18 h, hits give low values, screened at 18.75 µg/mL (by protocol).
In the case of `COc1ccc(-c2nc3ccccc3s2)cc1NC(=O)COc1ccccc1C`, the survival is 142%. Then `CCOC(=O)c1cccc(NC(=O)Nc2ccc3c(c2)N(C)C(=O)c2ccccc2S3)c1`, with 92%. Then `CCN(Cc1nc(-c2ccc(OC)cc2)oc1C)S(=O)(=O)c1ccc(C)cc1`, with 95%.

For `Cc1nc(-c2ccc(F)cc2)sc1CCNC(=O)c1ccc(OC(C)C)cc1`, the survival was 67%.

With `Cn1c(=O)c2c(nc(SCC(=O)Nc3ccc(OC(F)(F)F)cc3)n2Cc2cccc(C(F)(F)F)c2)n(C)c1=O`, the survival was 86%. Turning to `O=C(NCC(c1ccco1)S(=O)(=O)c1cccs1)c1ccc(Cl)cc1` (configuration not stated), the survival is 102%. Under `Cc1nn2c(=O)cc(CN(C)c3ccccc3)nc2s1` stands 135%. Then `CC(C)c1nc2ccccc2c(=O)[nH]1`, with 91%. Consider `O=C(O)c1ccc(N2C(=O)c3[nH]nc(-c4ccccc4)c3C2c2cccc(F)c2)cc1` (configuration not stated), for which the survival is 92%.

For `N#Cc1nc(COc2ccccc2Cl)oc1NCCc1ccccc1`, the survival is 48%.

Consider `Cc1cc(-c2ccc(S(=O)(=O)NCc3ccccc3Cl)s2)on1`, for which the survival is 128%. Then `Cc1ccc(Oc2c(C(F)(F)F)oc3cc(OCC(=O)NC4CCCCC4)ccc3c2=O)cc1`, with 46% (active).

As for `COc1ccc(-n2ccnc2SCC(=O)Nc2ccc3c(c2)OCO3)cc1`, the survival is 105%. Under `Cc1cccc(NC(=O)c2c(Br)sc3c2CCCC3)c1` stands 3% (active); under `CSc1nc(C)cc(Nc2cccc(C(=O)O)c2)n1`, 63%. Then `CCOC(=O)c1c(Nc2cccc(O)c2)nnc(-c2ccccc2)c1-c1ccccc1`, with 31% (active); and `O=S(=O)(Nc1ccc(-c2ccc(N3CCCC3)nn2)cc1)c1ccc(Br)cc1`, with 94%. Under `COc1ccc(OC)c(-c2cc(C(=O)NCCc3ccccc3)c3c(-c4ccc(C)cc4)[nH]nc3n2)c1` stands 67%; under `COc1cc(NC(=O)c2cc3c(s2)-c2ccccc2OC3)cc(OC)c1OC`, 55%; under `CSc1nc2c([nH]c3ccccc32)c(=O)n1-c1ccc(C)cc1`, 87%.

On to `CC(C)c1ccc(NC(=O)N2CCN(c3ccc(Cl)c(Cl)c3)CC2)cc1`, for which the survival is 87%. Consider `Cc1ccccc1Cn1c2ccccc2c2cnn(CC(=O)NCCc3ccccc3)c(=O)c21`, for which the survival was 96%. Then `COc1ccccc1/C=C/c1nc(C#N)c(N2CCCCC2)o1`, with 75%; and `O=C(COCc1cc(-c2cccs2)on1)Nc1cccc(Cl)c1Cl`, with 75%; and `CCCC(=O)C1=C(c2cccc(OC)c2)N(C(=O)CCC)n2c(C)nnc2S1`, with 85%. Then `Cc1ccc(NC(=O)CSc2nc3n[nH]c(C)c3c(=N)n2-c2cccc(C)c2)cc1`, with -5% (active); and `CCOC(=O)C1=C(CS(=O)(=O)c2ccc(OC)c(Cl)c2)NC(=O)NC1c1cccc(OC)c1` (configuration not stated), with 59%.

Values taken from PubChem BioAssay AID463173 (ICCB-Longwood Screening Facility, Harvard Medical School, 2010).
